The whole screen tested about 23,000 compounds, of which about 30 (0.1%) showed an effect of 50% or more. The list comes from a sample in which strong results are over-represented; it also holds similar structures and randomly drawn compounds. Results with a measured potency or affinity are listed apart.
system: Pseudomonas aeruginosa; conditions: Concentration 32 ug.mL-1; ASSAY_TEST Inhibition of Bacterial Growth; detection method Absorption (OD600); MEDIA CAMHB; plate type 384well; NBS; CORNING #3640; time 18 hr

SMILES	Inhibition [%]
COc1cc([N+](=O)[O-])ccc1-c1c(Nc2ccccc2)cccc1OC	30.66
COc1cccc(Nc2ccccc2)c1-c1c(Cl)cc(Br)cc1Cl	61.56
O=[N+]([O-])c1ccc(-c2c(Nc3ccccc3)cccc2-c2ccccc2)cc1	19.1
O=[N+]([O-])c1ccc(-c2ccccc2Nc2ccccc2)cc1C(F)(F)F	49.55
COc1ccc(Nc2ccccc2-c2ccc([N+](=O)[O-])cc2)cc1	65.22
Clc1cc(Br)cc(Cl)c1-c1ccccc1Nc1ccccc1	32.77
c1ccc(Nc2ccccc2-c2ncccn2)cc1	60.14
CC(=O)c1ccc(-c2ccccc2Nc2ccccc2)cc1	28.85
O=[N+]([O-])c1ccc(-c2ccccc2Nc2ccccc2)cc1F	55.36
Cc1ccccc1Nc1ccccc1-c1ccc([N+](=O)[O-])cc1	-5.81
O=[N+]([O-])c1ccc(-c2ccccc2Nc2ccccc2)cc1	-5.45

Source: ChEMBL document CHEMBL4513137, “CO-ADD screening of University of Manchester (UK) compounds”
